Assay results from PubChem BioAssay (NCATS).
“And” between values parts separate entries of the source, which are not always exact repeats. Equal entries are not always repeated. Results filed as inconclusive are left out. Where a call stands in place of a potency, no number is given. The source made the active and inactive calls. Calls come from the whole dose curve.

test: Cytotoxicity counterscreen for inhibitors of SARS-CoV-2 cell entry (AID 1645845); settings: cell viability (SARS-CoV-2 entry assay cells); series mostly up to 57.1 µM; activity change, negative = cytotoxicity: at the top concentration; note: nearly all actives have a fitted effect of over 50% in size
Outline: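 HEK293-ACE2 cells (Expi293F stably expressing human ACE2) seeded overnight, then compound for 1 h plus 48 h at 37C. Viability as ATP content by luminescence; normalized to wells with cells and media-only wells.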

| Structure (SMILES) | activity change, negative = cytotoxicity | outcome |
| --- | --- | --- |
| Cc1cc(NS(=O)(=O)c2ccc(N)cc2)no1 | -13.3% (inactive) | – |
| CC[N+](CC)(CCNC(=O)C(=O)NCC[N+](CC)(CC)Cc1ccccc1Cl)Cc1ccccc1Cl | – | inactive |
| Cc1cccc(C)c1OCC(=O)N[C@@H](Cc1ccccc1)[C@@H](O)C[C@H](Cc1ccccc1)NC(=O)[C@H](C(C)C)N1CCCNC1=O | -4.69% (inactive) | – |

test: Primary qHTS to identify inhibitors of SARS-CoV-2 cell entry (AID 1645846); settings: SARS-CoV-2 pseudovirus cell entry assay, luminescence; activity change, negative = inhibition: at 57.1 µM (top of the series) unless noted; series mostly up to 57.1 µM; note: nearly all actives have a fitted effect of over 45% in size; note: potency is the fitted concentration of half-maximal effect
Outline: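 Using luciferase-reporting pseudoviruses carrying Wuhan-Hu-1 spike, the screen tracks entry into stably ACE2-expressing cells over 48 hr. Activity is expressed relative to spike particles versus particles lacking any fusion protein.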

| Structure (SMILES) | activity change, negative = inhibition [%] | outcome | Potency |
| --- | --- | --- | --- |
| O=C(Oc1ccccc1C(=O)O)c1ccccc1O | -27.2 | – | – |
| CC12CCC(CC1)C(C)(C)O2 | – | inactive | – |
| CC1CC(OC(=O)c2ccccc2O)CC(C)(C)C1 (stereo not given) | – | inactive | – |
| NC(=O)c1cc[n+](CC2=C(C(=O)[O-])N3C(=O)[C@@H](NC(=O)Cc4cccs4)[C@H]3SC2)cc1 | – | inactive | – |
| CC(=O)c1ccc(S(=O)(=O)NC(=O)NC2CCCCC2)cc1 | 4.85 | – | – |
| Nc1ncn([C@H]2C[C@H](O)[C@@H](CO)O2)c(=O)n1 | -12.8 | – | – |
| C[N+](C)(CCOc1ccccc1)Cc1cccs1 | -23 | – | – |
| CC[N+](C)(CC)CCOC(=O)C1c2ccccc2Oc2ccccc21 | – | inactive | – |
| CC(=O)Nc1ccc(OC(=O)c2ccccc2OC(C)=O)cc1 | -2.29 | – | – |
| CN(C)CCOc1ccc(/C(=C(/CCCl)c2ccccc2)c2ccccc2)cc1 | – | – | 15.8 µM (active) and 20 µM (active) |
| CN1C(=O)OC(C)(C)C1=O | – | inactive | – |
| CC1CCN(CCCC(=O)c2ccc(F)cc2)CC1 | -25 | – | – |
| NS(=O)(=O)c1cc2c(cc1Cl)NC(CC1CCCC1)NS2(=O)=O (stereo not given) | – | inactive | – |
| O=P(O)(O)C(O)(Cn1ccnc1)P(=O)(O)O | – | inactive [at 5.25 µM] | – |
| COc1cccc(OC)c1C(=O)N[C@@H]1C(=O)N2[C@@H]1SC(C)(C)[C@@H]2C(=O)O | -19.9 | – | – |
| CC(=O)OCC(=O)[C@@]1(OC(C)=O)[C@@H](C)C[C@H]2[C@@H]3C[C@H](F)C4=CC(=O)C=C[C@]4(C)[C@@]3(F)[C@@H](O)C[C@@]21C | – | inactive | – |
| CCCc1ccc(OCC(=O)N2CCN(C(=O)COc3ccc(CCC)cc3OC)CC2)c(OC)c1 | -6.24 | – | – |
| CCCCCC[C@@H](CCC)C(=O)O | – | inactive | – |
| CC(C)COC(=O)c1ccc(N)cc1 | – | inactive | – |
| COc1cc(NS(=O)(=O)c2ccc(N)cc2)nc(C)n1 | – | inactive | – |
| O=C(O)c1cc(=O)c2c(OCC(O)COc3cccc4oc(C(=O)O)cc(=O)c34)cccc2o1 | – | – | inactive |
| Cc1cc(O)c2c(O)c3c(O)cccc3cc2c1 | -3.92 | – | – |
| C[C@]12CCC(=O)C=C1CC[C@H]1[C@@H]3CC[C@](O)(C(=O)CO)[C@@]3(C)C[C@H](O)[C@@]12F | -15.9 | – | – |
| Cc1cc(O)cc(C)c1Cl | – | inactive | – |
| COc1cc(C)c(Cc2cnc(N)nc2N)cc1OC | – | inactive | – |
| Cc1cc(NS(=O)(=O)c2ccc(N)cc2)no1 | – | inactive | – |
| CC[N+](CC)(CCNC(=O)C(=O)NCC[N+](CC)(CC)Cc1ccccc1Cl)Cc1ccccc1Cl | – | inactive | – |
